In all, about 69,000 compounds went through this assay and about 50 (0.07%) showed an effect of 50% or more. This is one part of a sample in which strong results are shown more often than they occur.
Molecular target: Lysine--tRNA ligase (Plasmodium falciparum (isolate 3D7)) (UniProt Q8IDJ8)
Assay: Pf-KRS-1 (Lysyl-RNA Synthetase-1, KRS-1, cytosolic KRS) from Plasmodium falciparum. Inhibitor assay, 384 well plate, luminescence read.
Type: functional
Design: scale not given: in the data most compounds retested in dose-response had high values
Settings: 30 µM

Sequence of Lysine--tRNA ligase (Plasmodium falciparum (isolate 3D7)) (Q8IDJ8 1-583): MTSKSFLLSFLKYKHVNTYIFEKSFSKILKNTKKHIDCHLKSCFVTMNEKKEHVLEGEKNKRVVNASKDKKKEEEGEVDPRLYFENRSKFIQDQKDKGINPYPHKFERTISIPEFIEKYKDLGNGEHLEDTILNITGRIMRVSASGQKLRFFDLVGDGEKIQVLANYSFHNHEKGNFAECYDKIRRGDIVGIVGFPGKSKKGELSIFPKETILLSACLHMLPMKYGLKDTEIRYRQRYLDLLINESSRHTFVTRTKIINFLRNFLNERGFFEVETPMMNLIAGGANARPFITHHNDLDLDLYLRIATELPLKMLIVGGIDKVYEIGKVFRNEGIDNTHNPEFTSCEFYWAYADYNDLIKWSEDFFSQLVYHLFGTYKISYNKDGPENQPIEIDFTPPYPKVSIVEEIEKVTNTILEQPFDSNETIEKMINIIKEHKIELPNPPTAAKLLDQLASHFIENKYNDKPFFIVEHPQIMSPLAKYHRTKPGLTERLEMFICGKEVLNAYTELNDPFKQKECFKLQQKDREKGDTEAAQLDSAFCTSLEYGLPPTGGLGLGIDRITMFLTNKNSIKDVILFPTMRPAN

| Compound | Percent Effect [%] |
| --- | --- |
| COC[C@@]12CCO[C@@H]1CCN(Cc1ccccc1OC)C2 | 6.78 |
| Nc1nc2c(s1)C(c1c(F)cccc1Cl)CC(=O)N2 (stereo not drawn) | 41.6 |
| Cc1cccc(-c2noc(CN3CCc4nn(C)c(=O)cc4C3)n2)c1 | 68.9 |
| CCCN(C(=O)c1cnc(C)cn1)c1nc2c(s1)CCc1c-2cnn1C | 40.4 |
| CCOCC1CN(Cc2ccc(F)cc2)Cc2nn(CC3CC3)cc21 (stereo not drawn) | 3.6 |
| CC/C=C(\C)CN1CCC(CNC(=O)c2c[nH]c(=O)c(Cl)c2)C1 (stereo not drawn) | -1.78 |
| COCCN1C(=O)[C@H]2CC[C@@H]1CN(S(=O)(=O)c1ccc(OC)cc1)C2 | 5.86 |
| Cc1noc(C)c1CN1CCO[C@H]2CN(CC3CC3)C[C@H]21 | 2.54 |
| Cn1ncc2c1NC(=O)CC2c1c(F)cccc1Cl (stereo not drawn) | 2.46 |
| CC(=O)N1CCO[C@@H]2CN(S(=O)(=O)C3CC3)CC[C@@H]2C1 | 2.76 |
| COCCN(C(=O)c1ccccn1)c1nc2c(s1)CCc1c-2cnn1C | 52.4 |
| Cn1cc(NC(=O)N2CCC2c2ccccc2)ccc1=O (stereo not drawn) | 20.1 |
| CN1CCC(N2Cc3nc(N)ncc3C2=O)CC1 | 2.22 |
| COCCn1cc(NC(=O)NC(C)CCc2ccccc2)ccc1=O (stereo not drawn) | 64.7 |
| O=c1c(CN2CCOCC2)coc2ccc(Cl)cc12 | 28.3 |
| Cc1ncsc1CN1C[C@H](C(=O)N2CCCO2)[C@@H]2CCO[C@@H]2C1 | 0.217 |
| CCCn1nc2c(cc1=O)CN(CC1CCCCO1)CC2 (stereo not drawn) | 8.29 |

| Compound | Percent Effect [%] |
| --- | --- |
| O=C1C[C@H]2[C@@H](CCN2C(=O)Cc2cccs2)N1Cc1ccncc1 | 3.5 |
| CC(C)(C)n1ncc2c1NC(=O)CC2c1c(F)cccc1F (stereo not drawn) | 5.99 |
| CNc1nc2c(s1)C(c1cccc(Cl)c1Cl)CC(=O)N2 (stereo not drawn) | 29.5 |
| COc1cccc(C2SCC(=O)Nc3n[nH]cc32)c1OC(C)C (stereo not drawn) | 1.84 |
| CN(Cc1ccco1)[C@@H]1CN(CC2CCOCC2)C[C@@H]2CCCO[C@@H]21 | -0.34 |
| O=C([C@H]1CN(Cc2cccnc2)C[C@H]2OCC[C@@H]12)N1CCCO1 | 2.79 |
| CC(C)SCCn1ccc2[nH]c(=O)c(C#N)cc2c1=O | 48.5 |
| CO[C@H]1CC[C@H]2[C@H]1OCCN2C(=O)CC1=CCCCC1 | 18.1 |
| Cn1nc2c(cc1=O)CN(Cc1nc(C(C)(C)C)no1)CC2 | 70.1 |
| CNc1nc2c(s1)C(c1cccc(F)c1F)CC(=O)N2 (stereo not drawn) | 50.5 |
| COCCN1CCO[C@H]2CN(Cc3cccc(C)n3)C[C@H]21 | 2.71 |
| c1ncc2c(n1)CN(CC1CCCCO1)CC2 (stereo not drawn) | 84.6 |
| O=C(c1ccc[nH]1)N1C[C@H](OCc2ccccn2)[C@H]2COC[C@H]21 | -1.37 |
| CO[C@H]1CN(CC2CCOCC2)[C@@H]2CCCO[C@H]12 | 3.3 |
| CC(C)Oc1ccccc1C1CC(=O)Nc2c1cnn2C (stereo not drawn) | 1.57 |
| COc1ccc(C2CC(=O)Nc3nc(N4CCOCC4)sc32)c(OC)c1 (stereo not drawn) | 86.4 |

Source: ChEMBL document CHEMBL3988442, “University of Dundee, Small-Polar-MMV Screening Library” (2021)
